Read-out in test [1]: E-selectin (Homo sapiens) (UniProt P16581)
The test is described as follows: BSK_SAg_Eselectin: BioMAP Diversity Plus: SAg Assay for Eselectin Biomarker Activity (AID 2283091). The note with it: primary human HUVEC with PBMC; actives raise or lower the signal. The procedure, abridged:
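Human umbilical vein endothelial cells co-cultured with peripheral blood mononuclear cells, SAg system. E-selectin is measured by ELISA 24 h after dosing and fitted bidirectionally against DMSO. Cytotoxicity is checked by SRB staining of parallel cultures.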

Test [2] is described as follows: BSK_SAg_PBMCCytotoxicity: PBMC Cytotoxicity Assessment in the BioMAP Diversity Plus: SAg Assay (AID 2283093).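 Further: PBMC viability measured as Alamar Blue reduction fluorescence at 546/580 nm; fitted both ways against DMSO so a hit may be loss or gain of signal.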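 On AC50: PBMC superantigen activated with SEB plus TSST-1 one hour after compound addition.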 The conditions noted are these: primary human HUVEC with PBMC. The method in brief: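 HUVEC/PBMC co-culture; PBMC exposed to chemical 1 h before SEB and TSST-1 activation (20 ng/mL each), incubated 90 h, then Alamar Blue 6 h, fluorescence 546/580 nm. Bidirectional fit versus DMSO baseline.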

Read-out in test [3]: Interleukin-8 (IL8), CXCL8 (gene 3576)
The test is described as follows: BSK_SAg_IL8: BioMAP Diversity Plus: SAg Assay for Interleukin-8 (IL8) Biomarker Activity (AID 2283094). The note with it: primary human HUVEC with PBMC; actives raise or lower the signal. The method in brief:
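ELISA read-out of IL-8 in a primary human vascular co-culture (umbilical vein endothelium plus PBMC), taken 24 h after compound addition. Values derive from bidirectional fits against DMSO negative controls.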

Test [4] is described as follows: BSK_SAg_Proliferation: Cell Proliferation Assessment in the BioMAP Diversity Plus: SAg Assay (AID 2283095).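 Further: relative cell number as total protein by SRB absorbance in sub-confluent culture.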 The conditions noted are these: primary human HUVEC with PBMC. The procedure, abridged:
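Cells (endothelium plus PBMC, human primary) were dosed with chemical, cultured 96 h, fixed in 10% TCA and stained with 0.1% SRB. Absorbance at 560 nm gave relative protein, fitted bidirectionally relative to DMSO.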

Test [5] in a line: BSK_SAg_SRB: Viability Assessment in the BioMAP Diversity Plus: SAg Assay (AID 2283096).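 Further: cells read one day after compound addition; hits may be either gain or loss of signal compared with DMSO.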 The conditions noted are these: primary human HUVEC with PBMC. The method in brief: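 Human umbilical vein endothelial cells co-cultured with PBMC, read 24 h after compound dosing. Total protein measured by sulforhodamine B staining (0.1% SRB after 10% TCA fixation, absorbance 560 nm); bidirectional fit versus DMSO baseline.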

Read-out in test [6]: Monokine induced gamma interferon (MIG), CXCL9 (gene 4283)
Kind of test: BSK_SAg_MIG: BioMAP Diversity Plus: SAg Assay for Monokine induced gamma interferon (MIG) Biomarker Activity (AID 2283092). The note with it: primary human HUVEC with PBMC; actives raise or lower the signal. The procedure, abridged:
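Measures CXCL9 protein by ELISA in a human vascular primary-cell co-culture (umbilical vein endothelium with PBMC) 24 h after chemical addition. Activity is scored up or down from the DMSO control.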

Molecules are shown by their SMILES. Several values for one entry are separate records, joined by “and”; a condition that tells them apart may be missing. Identical values can stand only once. Some structures have more than one record in an assay (separate samples or runs), and their calls can disagree. Activity calls are given as the source filed them. How the source made its calls: active means hit-call score of the fitted dose curve at least 0.9, where 1 is the maximum; inactive means score below 0.9.

Sequence of E-selectin (Homo sapiens) (P16581 whole entry, looked up): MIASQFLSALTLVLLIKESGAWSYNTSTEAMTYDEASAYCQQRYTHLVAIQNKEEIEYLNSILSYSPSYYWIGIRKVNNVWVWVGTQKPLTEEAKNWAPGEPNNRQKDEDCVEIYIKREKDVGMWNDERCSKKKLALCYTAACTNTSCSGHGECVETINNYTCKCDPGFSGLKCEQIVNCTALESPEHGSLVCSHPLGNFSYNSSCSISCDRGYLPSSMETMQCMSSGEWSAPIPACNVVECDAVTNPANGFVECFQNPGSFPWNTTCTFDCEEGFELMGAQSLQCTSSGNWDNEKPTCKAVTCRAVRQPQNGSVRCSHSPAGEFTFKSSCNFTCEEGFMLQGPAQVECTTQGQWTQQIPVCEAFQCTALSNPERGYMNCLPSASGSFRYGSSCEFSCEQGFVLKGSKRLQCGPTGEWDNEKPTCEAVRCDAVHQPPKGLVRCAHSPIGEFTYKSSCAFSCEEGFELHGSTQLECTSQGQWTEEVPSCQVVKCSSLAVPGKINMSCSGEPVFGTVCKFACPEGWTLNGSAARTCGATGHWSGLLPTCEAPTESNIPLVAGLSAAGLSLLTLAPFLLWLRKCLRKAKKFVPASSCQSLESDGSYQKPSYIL

Consider `CC1=NN(c2ccccc2)C(=O)C1`, for which the result in test [1], in test [2], in test [3], in test [4] and in test [5] was inactive.
For `O=C(O)CCC(F)(F)C(F)(F)C(F)(F)C(F)(F)C(F)(F)F`, the result in test [1], in test [2], in test [3], in test [4] and in test [5] was inactive.
As for `C=CC(C)(CCC=C(C)C)OC(C)=O` (configuration not stated), the result in test [1], in test [6], in test [2], in test [3], in test [4] and in test [5] was inactive.
In general, AC50 refers to the midpoint of the concentration-response curve, whichever way the signal moves. On to `N=C(N)c1ccc(OCCCCCOc2ccc(C(=N)N)cc2)cc1`, for which the outcome in test [1], in test [2] and in test [5] was inactive. The AC50 in test [3] is 6.91 µM (active); in test [4] it was 13.6 µM (active).
`O=P(O)(O)CCC(F)(F)C(F)(F)C(F)(F)C(F)(F)C(F)(F)C(F)(F)C(F)(F)C(F)(F)F`: the result in test [1], in test [6], in test [2], in test [3] and in test [4] was inactive. The AC50 in test [5] was 25.1 µM (active) and 38.3 µM (active).
Regarding `Clc1ccc(Nc2nnc(Cc3ccncc3)c3ccccc23)cc1`, the result in test [1], in test [6], in test [2], in test [3], in test [4] and in test [5] was inactive.
Take `CCCCc1oc2ccccc2c1C(=O)c1cc(I)c(OCCN(CC)CC)c(I)c1`: the AC50 is 22.7 µM (active) in test [1]; 8.86 µM (active) in test [2]; 15.1 µM (active) in test [3]; 4.1 µM (active) in test [4]; 13.4 µM (active) in test [5].
Consider `Cc1ccc(N=Nc2c(O)ccc3ccccc23)c(C)c1`, for which the result in test [1], in test [6], in test [3] and in test [5] was inactive. Further, the AC50 was 4.15 µM (active) in test [2] and 4.79 µM (active) in test [4].
`Cc1[nH]nc2c1N=C(c1ccccc1Cl)c1cc([N+](=O)[O-])ccc1N2`: the AC50 in test [1] was 4.48 µM (active); in test [3] it was 0.893 µM (active); in test [4] it was 1.94 µM (active); in test [5], 2.15 µM (active). Also, the result in test [2] was inactive.
As to `CCC(C)c1ccccc1O` (configuration not stated), the outcome in test [1], in test [6], in test [2], in test [3], in test [4] and in test [5] was inactive.
Take `COCN(COC)c1nc(N(COC)COC)nc(N(COC)COC)n1`: the outcome in test [1], in test [6], in test [2], in test [3], in test [4] and in test [5] was inactive.
As for `O=S(=O)(O)C(F)(F)C(F)(F)C(F)(F)C(F)(F)C(F)(F)C(F)(F)C(F)(F)C(F)(F)C(F)(F)C(F)(F)F`, the AC50 in test [1] is 7.15 µM (active); in test [5] it was 13.2 µM (active). Also, the result in test [1], in test [2], in test [3], in test [4] and in test [5] was inactive.
As for `OCC(F)(F)C(F)(F)C(F)(F)C(F)(F)C(F)(F)C(F)(F)C(F)(F)C(F)(F)C(F)(F)C(F)(F)C(F)(F)F`, the result in test [1], in test [3] and in test [5] was inactive. For the same molecule, the AC50 in test [2] is 115 nM (active) and 64.1 nM (active); in test [4], 476 nM (active) and 63.9 nM (active).
As for `O=C(CC(=O)C(F)(F)C(F)(F)C(F)(F)F)c1cccs1`, the concentration at half-maximal activity (AC50) in test [1] was 30 µM (active) and 43.1 µM (active); in test [6], 48.3 µM (active) and 53.4 µM (active); in test [2], 44.8 µM (active) and 43.6 µM (active); in test [3], 3.52 µM (active) and 10.7 µM (active); in test [4], 13.5 µM (active) and 13.3 µM (active); in test [5], 29.9 µM (active) and 48.5 µM (active).
In the case of `NC(=NCCCCCCN=C(N)/N=C(\N)Nc1ccc(Cl)cc1)/N=C(\N)Nc1ccc(Cl)cc1`, the AC50 in test [1] is 5.02 µM (active); in test [6], 7.58 µM (active); in test [2], 7.06 µM (active); in test [3], 0.896 µM (active); in test [4], 2.72 µM (active); in test [5] it was 4.89 µM (active).
As to `OCC(CO)(CBr)CBr`, the result in test [1], in test [2], in test [3], in test [4] and in test [5] was inactive.
`O=C(NCc1ncc(C(F)(F)F)cc1Cl)c1c(Cl)cccc1Cl`: the outcome in test [1], in test [2], in test [3], in test [4] and in test [5] was inactive.
Regarding `CC[N+](CC)(CC)Cc1ccccc1`, the result in test [1], in test [6], in test [2], in test [3], in test [4] and in test [5] was inactive.
Regarding `Cc1cccc2c1ccc1ccccc12`, the result in test [1], in test [2], in test [3], in test [4] and in test [5] was inactive.
`C=CC(=C)CC/C=C(\C)CCC=C(C)C`: the outcome in test [1], in test [6], in test [2], in test [3], in test [4] and in test [5] was inactive.
In the case of `CCCCCCCCCCCC`, the outcome in test [1], in test [2], in test [3], in test [4] and in test [5] was inactive. In test [4], the concentration at half-maximal activity (AC50) was 36.6 µM (active).
On to `O=C1NS(=O)(=O)c2ccccc21`, for which the outcome in test [1], in test [6], in test [2], in test [3], in test [4] and in test [5] was inactive.
Consider `O=C(CCCN1CCC(O)(c2ccc(Cl)cc2)CC1)c1ccc(F)cc1`, for which the outcome in test [1], in test [6], in test [2] and in test [3] was inactive. For the same molecule, the AC50 was 27 µM (active) in test [4] and 19 µM (active) in test [5].
With `COC1=CC(=O)C[C@@H](C)[C@]12Oc1c(Cl)c(OC)cc(OC)c1C2=O`, the result in test [1], in test [6], in test [2], in test [3], in test [4] and in test [5] was inactive.
On to `CCCCCCCCCCCCOS(=O)(=O)O`, for which the outcome in test [1], in test [2], in test [3], in test [4] and in test [5] was inactive.
Take `O=P(O)(O)CCC(F)(F)C(F)(F)C(F)(F)C(F)(F)C(F)(F)C(F)(F)F`: the result in test [1], in test [2], in test [3], in test [4] and in test [5] was inactive.
Turning to `C=COC(=O)C(C)(C)CCCCCC`, the AC50 was 32.2 µM (active) in test [1], 36.8 µM (active) in test [2], 30.7 µM (active) in test [4] and 36.1 µM (active) in test [5]. The result in test [6] and in test [3] was inactive.
